# Results: PubChem BioAssay (NCATS)
# Values joined by “and” are separate entries in the source; they are usually repeats but may differ in a detail not shown here. Identical values can stand only once. Inconclusive results are not listed. Active and inactive are the calls of the source. The call rests on the fitted dose curve; in most records, active means well fitted curve in either direction with a large enough effect (not every such curve was filed as active); inconclusive means small, poorly fitted or top-dose-only effect, or another doubt; inactive means flat fitted curve, though single readings scatter.
# Assay: NFAT Signaling Pathway (AID 444)
# Settings: Jurkat NFAT-bla M1, carbachol, beta-lactamase ratio, 5 h; at 7.69 µM (top of the series)
# Description: NCGC Assay Overview: The nuclear factor of activated T cells (NFAT) family of transcription factors has been found primarily in most immune system cells and some other non-immune cells. NFAT plays the immunomodulatory role, primarily in T-cell activation and differentiation. NFAT target genes are also involved in the regulation of apoptosis and differentiation in non-immune cell types. The NFAT sequence was engineered to the upstream of the ?-lactamase reporter gene and transfected into Jurkat cells with co-transfection of muscarinic receptor1 [provided by Invitrogen Corp]. When an extracellular stimulus, such as carbachol, binds to the GPCR M1 receptor, it stimulates a signaling cascade that activates NFAT response element and ?-lactamase expression by phosphorylating the NFAT binding protein. This cell based ?-lactamase reporter gene assay can accurately monitor any changes occurring along the NFAT pathway, and can be used for screening small molecule inhibitor or activator upon activation by carbachol EC50 concentration. A small molecular library were screened in a titration series resulting in AC50s (can be either IC50s or EC50s).
# NCGC Assay Protocol Summary: The cells were prepared in RPMI 1640 medium containing 0.1% dialyzed FBS and 25 mM HEPES at 1.6 x 10^6cell/ml. The assay was performed in 1536-well plate format as follows: 5 ul of cell preparation 23 nl of compounds 1ul of carbachol (final concentration 1 uM) Briefly centrifuge the plates and incubate at 37 °C for 5 hours 1 ul of CCF4 dye mixture Incubate the plates at RT for 1 hour Read the plate in EnVision plate reader (Ex= 405nm, and Em1=460nm and Em2=530nm). The %Activity was determined from the ratio of 460nm/530nm. Data normalization and AC50 calculations were accomplished using GeneData software.
# On the % scale 0 is the no-effect control and ±100 the full control effect.
row,Structure (SMILES),"activity change, negative = inhibition"
1,CC[C@@]12CCCN3CCc4c(n(c5ccccc45)C(=O)C1)[C@H]32,-5.89% (inactive)

# Same assay, conditions: Jurkat NFAT-bla M1, carbachol, beta-lactamase ratio, 5 h; at 7.69 µM (top of the series) unless noted
row,Structure (SMILES),"activity change, negative = inhibition"
1,N#Cc1ccccc1-c1ccc2ncnc(NCCN3CCOCC3)c2c1,-6.3% (inactive)
2,O=C(c1cccc(F)c1)N1CCC[C@@]2(CCN(Cc3ccncc3)C2)C1,-14.7% (inactive)
3,COc1cccc(Cn2c(=O)c(-c3ccc(Cl)cc3)nc3cnc(N4CCN(C)CC4)nc32)c1,23.1% (inactive)
4,COCCNc1ccnc(-c2c(C)noc2C)n1,9% (inactive)
5,Cc1noc(C)c1C(=O)N1CCC[C@@]2(CCN(Cc3nccs3)C2)C1,9.88% (inactive)
6,c1cncc(CNc2cc(-c3ccoc3)ncn2)c1,-10.4% (inactive)
7,COc1ccc(Oc2ncc3ncc(=O)n(C4CC4)c3n2)cc1,5.04% (inactive)
8,COc1ccc(C(=O)N2CCC3(CC2)CCN(c2cccc(-c4ccccc4)c2)CC3)cc1,-6.4% (inactive)
9,c1cncc(-c2nccc(-n3ccnc3)n2)c1,1.68% (inactive)
10,CCN1CCC[C@@H]1CNC(=O)c1cc(S(N)(=O)=O)ccc1OC,-3.07% [at 38 µM] (inactive) and -10.9% [at 38 µM] (inactive)
11,Cc1cnc(CNc2ncncc2-c2ccoc2)cn1,-1.22% (inactive)
12,C[N+]1(C)CCC[C@@H](OC(=O)C(O)(c2ccccc2)c2ccccc2)C1,-62.4% [at 17.2 µM] (active)
13,Cn1cccc1C(=O)N1CCC2(CCCN(c3ccc(-c4ccccc4)cc3)C2)CC1,-14.9% (inactive)
14,N#Cc1ccc(CN2CC[C@@]3(CCCN(C(=O)c4cccc(F)c4)C3)C2)cc1,-12.5% (inactive)
15,O=c1c(-c2cc(F)cc(F)c2)nc2cnc(Oc3ccccc3)nc2n1C[C@H]1CCCO1,-1.84% (inactive)
16,CN(C)C(=O)c1ccc(-c2nc(-n3ccnc3)c3ccccc3n2)cc1,2.92% (inactive)

row,Structure (SMILES),"activity change, negative = inhibition"
1,COCCn1c(=O)c(-c2ccccc2)nc2cnc(Nc3cccc(OC)c3)nc21,-5.93% (inactive)
2,COCCn1c(=O)c(-c2ccc(OC)cc2)nc2cnc(Nc3cccc(OC)c3)nc21,-5.57% (inactive)
3,COc1cccc(-c2cncnc2NCc2cccnc2)c1,-6.72% (inactive)
4,O=c1c(CCc2ccccc2)nc2cncnc2n1-c1ccccc1,-14% (inactive)
5,Cc1cnc(CNc2cc(-c3ccc(C(=O)N(C)C)cc3)ncn2)cn1,15.2% (inactive)
6,Cn1c(=O)c(-c2ccc(F)cc2)nc2cncnc21,-1.33% (inactive)
7,COCCn1c(=O)c(-c2cc(F)cc(F)c2)nc2cncnc21,1.95% (inactive)
8,Cn1cccc1C(=O)N1CCC2(CC1)CN(C(=O)Nc1cccc(C#N)c1)C2,-2.19% (inactive)
9,COc1ccc2[nH]cc(CCNc3ccnc(-c4ccc5c(c4)OCO5)n3)c2c1,-4.51% (inactive)
10,CC(C)CN1CC2(CCN(C(=O)c3cnccn3)CC2)C1,-25.4% (inactive)
11,COCC(=O)N1CCC2(CC1)CCN(c1ccccc1)CC2,15.9% (inactive)
12,Cn1c(=O)c(-c2ccc(Cl)cc2)nc2cnc(OCc3ccccc3)nc21,-7.07% (inactive)
13,Cc1cccc(CNc2ccnc(-c3ccc(C(=O)N(C)C)cc3)n2)c1,6.95% (inactive)
14,COc1ccc(C(=O)N2CCC3(CCCN(C(=O)Nc4cccc(C#N)c4)C3)CC2)cc1,-8.43% (inactive)
15,COc1cccc(Nc2ncc3nc(-c4cc(F)cc(F)c4)c(=O)n(C4CC4)c3n2)c1,-29.9% (inactive)
16,Clc1ccccc1-c1nccc(NCCN2CCOCC2)n1,3.47% (inactive)

# Same assay, conditions: Jurkat NFAT-bla M1, carbachol, beta-lactamase ratio, 5 h; at 17.2 µM (top of the series)
row,Structure (SMILES),"activity change, negative = inhibition"
1,CO[C@]1(NC(=O)CSCC#N)C(=O)N2C(C(=O)O)=C(CSc3nnnn3C)CS[C@H]21,-17.5% (inactive)
2,CC(=O)OCC1=C(C(=O)O)N2C(=O)[C@@H](NC(=O)Cc3cccs3)[C@@H]2SC1,-11.2% (inactive)
3,CC[C@@]12CCCN3CCc4c(n(c5ccccc45)C(=O)C1)[C@H]32,-3.8% (inactive)
4,O[C@@](CCN1CCCCC1)(c1ccccc1)C1CCCCC1,-51.7% (active)

# Same assay, conditions: Jurkat NFAT-bla M1, carbachol, beta-lactamase ratio, 5 h; at 38 µM (top of the series)
row,Structure (SMILES),"activity change, negative = inhibition"
1,CO[C@]1(NC(=O)CSCC#N)C(=O)N2C(C(=O)O)=C(CSc3nnnn3C)CS[C@H]21,-10.8% (inactive)
2,CC(=O)OCC1=C(C(=O)O)N2C(=O)[C@@H](NC(=O)Cc3cccs3)[C@@H]2SC1,3.89% (inactive)
3,O[C@@](CCN1CCCCC1)(c1ccccc1)C1CCCCC1,-75.1% (active)
